Screens (PubChem)
MITF TRPM1 inh: inhibitors of MITF-driven TRPM1 promoter in melanoma cells; AID 488899; SK-MEL-5 TRPM1 promoter luciferase, 24 h; actives 0.83% (n = 330,000); inhibition, % at 12.5 µM;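 active = mean inhibition across replicates of 60% or more, whatever share of single replicates reaches that level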
KKLEB cytotox: CF airway cell cytotoxicity counter-screen | actives 0.36% (n = 360,000) | KKLEB CF airway cells viability, ATPlite luminescence, overnight; active compounds read low; cells stimulated with P. aeruginosa culture filtrate | activity change (cytotoxicity), % at 5 µM;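 active = corrected activity change at or below -50% at 5 µM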
Peg3 prom inh: reduces Peg3 promoter-driven luciferase expression in HeLa. HeLa PEG-Prom luciferase reporter, luminescence, overnight. inhibition, % at 20 µM. actives 1.7% (n = 360,000);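 active = inhibition of at least 50% at 20 µM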
HIF-2a inh: inhibitors of HIF-2a | 786-0 RCC cells HIF-2a reporter, luciferase luminescence, overnight | inhibition, % at 18.8 µM | actives 0.72% (n = 360,000) | AID 624352;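 active = inhibition of the luminescence signal of 40% or more relative to plate controls, in a single-dose primary screen at 18.75 µM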
Shn3 3UTR inh: inhibitors of Schnurri-3 3'UTR reporter in osteoblasts. Clone20 osteoblast Shn3 3'UTR firefly luciferase, 24 h. inhibition, % at 12.5 µM. actives 0.52% (n = 360,000). AID 588674;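 active = mean inhibition of at least 75% with every replicate also reaching 75%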;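 note: 0% = median of neutral control wells and 100% = pilot-screen positive control compound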
CF NFkB block: blocks PAF-induced NF-kB reporter in cystic fibrosis cells | KKLEB NF-kB-GFP reporter, GFP fluorescence overnight | inhibition, % at 5 µM | actives 0.86% (n = 360,000) | AID 588850;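 active = at least 50% inhibition at 5 µM, scaled per plate between neutral and stimulator controls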;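 note: PAF is a Pseudomonas aeruginosa culture filtrate used as stimulus; plate controls were PAF-stimulated DMSO wells for no effect and unstimulated DMSO wells for full effect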
* = called active by the depositor. Only some compounds are listed: those with a hit (about 2.8% of all), similar ones and a draw of the others.

Screening C=CCC[C@H](Cc1ccc(F)cc1)C(=O)OC[C@H](Cc1c[nH]c2ccccc12)NC(=O)[C@@H](CC=C)CC(=O)N(CCO)Cc1ccccc1 returned MITF TRPM1 inh 20, KKLEB cytotox 0, Peg3 prom inh 54*, HIF-2a inh -9, Shn3 3UTR inh 53 and CF NFkB block 3.
CC(C)(C)n1nnnc1C(c1cccs1)N1CCCC2(CCCCC2)C1 (stereo not drawn) was read as MITF TRPM1 inh 2, KKLEB cytotox 10, Peg3 prom inh 27, HIF-2a inh 2, Shn3 3UTR inh 85* and CF NFkB block -6.
`COc1ccc(OC)c(C(=O)Nc2c(O)ccc3ccccc23)c1` gave MITF TRPM1 inh 5, KKLEB cytotox -4, Peg3 prom inh -28, HIF-2a inh -39, Shn3 3UTR inh -30 and CF NFkB block -5.
C[N+](C)(C)CCC(=O)N1C/C(=C/c2ccccc2)C(=O)/C(=C\c2ccccc2)C1 was read as MITF TRPM1 inh 3, KKLEB cytotox 8, Peg3 prom inh 77*, HIF-2a inh 0, Shn3 3UTR inh 9 and CF NFkB block -118.
CC(NCCN(C)C)C(=O)C12CC3CC(CC(C3)C1)C2 (stereo not drawn) was read as MITF TRPM1 inh -3, KKLEB cytotox -1, Peg3 prom inh -1, HIF-2a inh 21, Shn3 3UTR inh -17 and CF NFkB block -5.
For CCN(CC)c1ccc(C(=C2C=CC(=[N+](CC)CC)C=C2)c2ccc(S(=O)(=O)O)cc2S(=O)(=O)[O-])cc1 the results were MITF TRPM1 inh 33, KKLEB cytotox -14, Peg3 prom inh 30, HIF-2a inh 30, Shn3 3UTR inh 22 and CF NFkB block 26.
`CC(C)C[C@H](N)c1nnc(SCC(=O)Nc2ccc(Br)cc2)o1` gave MITF TRPM1 inh 2, KKLEB cytotox 9, Peg3 prom inh 16, HIF-2a inh 1, Shn3 3UTR inh -15 and CF NFkB block -10.
For CCOc1cc(N2CCOCC2)c(OCC)cc1NC(=O)c1nn(CC)c(=O)c2ccccc12 the results were MITF TRPM1 inh 15, KKLEB cytotox -13, Peg3 prom inh 60*, HIF-2a inh -18, Shn3 3UTR inh 13 and CF NFkB block 18.
COc1cc(OC)cc(C2=Cc3ccccc3C(CC(=O)c3ccco3)N2c2ccc(-c3ccc(C(N)=O)cc3)cc2)c1 (stereo not drawn) was read as HIF-2a inh -6.
Cn1cc([N+](=O)[O-])c(C(=O)Nc2ccc(C(=O)N3CCCCC3)cc2)n1 was read as MITF TRPM1 inh 9, KKLEB cytotox -3, Peg3 prom inh 30, HIF-2a inh -38, Shn3 3UTR inh 18 and CF NFkB block 47.
O=C(CN1C(=O)/C(=C2\SC(=S)N(C3CCS(=O)(=O)C3)C2=O)c2ccccc21)Nc1ccccc1 (stereo not drawn) was read as MITF TRPM1 inh 13, KKLEB cytotox -6, Peg3 prom inh -1, HIF-2a inh 5, Shn3 3UTR inh -33 and CF NFkB block 53*.
COc1ccc(-c2sc3cc4c(cc3c2C#CC2(N)CCCCC2)OCO4)cc1 was read as MITF TRPM1 inh 14, KKLEB cytotox -2, Peg3 prom inh 93*, HIF-2a inh -94, Shn3 3UTR inh -4 and CF NFkB block 1.
Screening CCn1cc([N+](=O)[O-])c(C(=O)Nc2ccn(C34CC5CC(CC(C5)C3)C4)n2)n1 returned MITF TRPM1 inh 7, KKLEB cytotox 9, Peg3 prom inh 6, HIF-2a inh 17, Shn3 3UTR inh 7 and CF NFkB block 9.
`CNC(=O)/C(=C\c1ccc([N+](=O)[O-])cc1)NC(C)=O` gave MITF TRPM1 inh 0, KKLEB cytotox 13, Peg3 prom inh -4, HIF-2a inh 14, Shn3 3UTR inh -5 and CF NFkB block -6.
`O=C(NCC1CCCCC1)C1(CC2CC(c3ccc(Cl)cc3)=NO2)CCNCC1` (stereo not drawn) gave MITF TRPM1 inh 25, KKLEB cytotox -21, Peg3 prom inh 97*, HIF-2a inh -149, Shn3 3UTR inh -5 and CF NFkB block 19.
CCOc1ccc2oc(C(=O)N(CCOC)c3c(N)n(CC(C)C)c(=O)[nH]c3=O)c(C)c2c1 was read as MITF TRPM1 inh 0, KKLEB cytotox 2, Peg3 prom inh -3, HIF-2a inh 5, Shn3 3UTR inh -2 and CF NFkB block 13.
